The source of these data is PubChem BioAssay AID1220 (Sanford-Burnham Center for Chemical Genomics, 2008).

In all, about 190,000 compounds went through this assay and about 1,300 (0.68%) were called active. This is one part of a sample in which actives are shown more often than they occur. No stated cut-off is given here; in the data, active means inhibition above about 50%; inactive means the rest.

The target of the test is Mannose-6-phosphate isomerase (Homo sapiens) (UniProt P34949). The test is described as follows: MPI inhibition at elevated mannose 6-phosphate – biochemical, fluorescence intensity, high mannose 6-phosphate, primary screen (AID 1220). The note with it: recombinant PMI enzyme, coupled fluorescence intensity; at 20 µM; active compounds read high.
Sequence of Mannose-6-phosphate isomerase (Homo sapiens) (P34949 whole entry, looked up): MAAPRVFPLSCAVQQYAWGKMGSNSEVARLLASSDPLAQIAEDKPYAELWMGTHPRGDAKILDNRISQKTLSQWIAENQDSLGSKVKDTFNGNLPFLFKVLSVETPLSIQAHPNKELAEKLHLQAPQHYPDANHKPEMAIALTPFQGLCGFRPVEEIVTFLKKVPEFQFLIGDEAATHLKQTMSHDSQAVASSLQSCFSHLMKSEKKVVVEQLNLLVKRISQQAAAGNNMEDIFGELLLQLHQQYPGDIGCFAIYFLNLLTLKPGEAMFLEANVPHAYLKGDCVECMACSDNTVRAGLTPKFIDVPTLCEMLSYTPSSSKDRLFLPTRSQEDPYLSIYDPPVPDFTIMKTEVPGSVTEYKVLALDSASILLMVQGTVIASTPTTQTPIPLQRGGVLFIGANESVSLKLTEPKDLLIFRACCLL
Take `O=C1COc2ccc(C(=O)COC(=O)Cc3ccccc3F)cc2N1`: the inhibition was -2.3% (inactive).

As for `O=C(NCc1ccccc1)C1=C[C@@H](c2ccc(C(F)(F)F)cc2)C[C@@H](OCc2ccc(CO)cc2)O1`, the inhibition was 50.2% (active).

As for `CCOC(=O)c1c(C)oc2cc(Br)c(OC(=O)N3CCOCC3)cc12`, the inhibition was 11.1% (inactive).

For the compound `O=C(CSc1ncn(-c2ccccc2)n1)Nc1nncs1`, the inhibition was 5.2% (inactive).

For the compound `CC(=O)c1cc2c(cc1NC(=O)CN1CCN(c3ccc(F)cc3)CC1)OCO2`, the inhibition is 5.5% (inactive).

Regarding `CC(=O)Nc1ccc(S(=O)(=O)Nc2c(C)n(C)n(-c3ccccc3)c2=O)cc1`, the inhibition was 4.8% (inactive).

As for `CC(NS(=O)(=O)c1ccc(Br)cc1)C(c1cccs1)N1CCOCC1` (stereo not drawn), the inhibition was 10.2% (inactive).

On to `N#C/C(=C1\C(=O)Nc2c(Cl)cc(Cl)cc21)c1nnc2n1CCCCC2`, for which the inhibition is 51% (active).

Take `CC1=CC(C)(C)Nc2ccc(OS(=O)(=O)c3ccc(C)cc3)cc21`: the inhibition was 51.5% (active).

Turning to `Cc1cccc(NC(=O)C2(c3ccccc3)CCOCC2)c1`, the inhibition was -5.7% (inactive).

In the case of `COc1cccc(OCC(=O)NNC(=S)Nc2ccc(Cl)cc2Cl)c1`, the inhibition is 3.7% (inactive).

With `CCN1C=CC2=C(C#N)C(N)C(C#N)(C#N)C(c3ccccc3C(F)(F)F)C2C1` (stereo not drawn), the inhibition is 5.1% (inactive).

`O=C(CSc1ncccc1C(=O)O)c1ccccc1`: the inhibition is -60.9% (inactive).

Regarding `N#CCSc1nnc(C2CCCCC2)n1-c1ccccc1`, the inhibition was 11.9% (inactive).

For the compound `CCSC1=C(C#N)C(c2ccc3c(c2)OCO3)C2=C(CCCC2=O)N1` (stereo not drawn), the inhibition was 7.2% (inactive).

In the case of `C/C(=N/Nc1nc(-c2ccccc2)cc(-c2ccccc2)n1)c1ccc(N)cc1`, the inhibition is 3.6% (inactive).

For the compound `CCN(CC)CCNC(=O)C(C(=O)c1ccccc1)n1ccccc1=O` (stereo not drawn), the inhibition is 1.8% (inactive).

In the case of `CN1CCN(Cc2c(O)ccc3c(-c4ccccc4)cc(=O)oc23)CC1`, the inhibition was 1.7% (inactive).

As for `CN1C(=S)SC(N(O)C(=O)Nc2cccc3ccccc23)C1(C)C` (stereo not drawn), the inhibition is 62.9% (active).

In the case of `Cc1nc(SCC2(C)CC2(Cl)Cl)n[nH]1` (stereo not drawn), the inhibition is -3.1% (inactive).

On to `Cc1ccc(-c2nc(N)sc2-c2ccc(C)cc2)cc1`, for which the inhibition was 13.6% (inactive).

Consider `CN(c1ccccc1)S(=O)(=O)c1ccc(Cl)c(C(=O)Nc2ccc(-c3nc4ccccc4[nH]3)cc2)c1`, for which the inhibition is 3.8% (inactive).

As for `Nc1nc2c(Cl)ccc(Cl)c2s1`, the inhibition was 8% (inactive).

For the compound `Cc1ccc(NC(=S)Nc2ccc3cn[nH]c3c2)c(C)c1`, the inhibition is 44% (inactive).

For the compound `O=C1c2ccccc2C(Nc2ccc3c(c2)OCO3)N1Cc1ccco1` (stereo not drawn), the inhibition is 57.7% (active).

`Cc1cc(NC(=O)COc2cccc3cccnc23)no1`: the inhibition was 51.1% (active).

For `Cc1ncc(CC(=O)n2cc(C(=O)c3cc(F)ccc3O)cn2)s1`, the inhibition was 8.5% (inactive).

For `CCSC1=NCCN1S(=O)(=O)c1ccccc1`, the inhibition is 7.2% (inactive).

In the case of `COc1ccccc1Sc1nc(-c2ccccn2)ncc1OC`, the inhibition is -3.1% (inactive).

As for `CCCN1CCCc2cc(CN)ccc21`, the inhibition is 50.4% (active).

For the compound `O=C(COC(=O)c1ccccc1)Nc1cc(Cl)ccc1Oc1ccccc1`, the inhibition is 0.2% (inactive).

For `Cc1ccc2c(c1)/C(=N/N1C(=O)c3ccccc3C1=O)C(=O)N2`, the inhibition was 8.4% (inactive).

As to `CN1C(=S)SC(N(O)C(=O)Nc2ccccc2)C1(C)C` (stereo not drawn), the inhibition was 10.2% (inactive).

Turning to `CC(C)c1ccc(NC(=O)C(c2ccc3c(c2)OCO3)N2CCCCC2)cc1` (stereo not drawn), the inhibition is 10.5% (inactive).

For `CC(C)[C@H](NC(=O)c1ccccc1)C(=O)OCc1nnc(-c2ccccc2)o1`, the inhibition is 3.9% (inactive).

In the case of `CNC(=O)/C(C#N)=C/c1ccc(-c2ccccc2[N+](=O)[O-])o1`, the inhibition is 61% (active).

In the case of `CN(CC#CC1(O)c2ccccc2-c2ccccc21)Cc1ccccc1`, the inhibition is 0.8% (inactive).

Consider `CCCCC(CC)Cn1c2nc3ccccc3nc2c2c(=N)oc(C)nc21` (stereo not drawn), for which the inhibition was -4.2% (inactive).

As for `Oc1c(C(Nc2nc3ccccc3s2)c2ccco2)ccc2cccnc12` (stereo not drawn), the inhibition is 34.8% (inactive).

As for `CC(=O)OC1CC(C)(C)N(OC(=O)c2ccccc2)C(C)(C)C1`, the inhibition is -2.2% (inactive).

For the compound `Nc1nonc1-n1nnc(C(=O)O)c1-c1cccs1`, the inhibition was 0.4% (inactive).

Consider `Cc1ccc(-n2nc3ccc(N)cc3n2)cc1`, for which the inhibition is 31.3% (inactive).

Regarding `Cc1cccc2cc(-c3nc4c(C)cccn4c3NCc3ccco3)c(=O)[nH]c12`, the inhibition is 1.7% (inactive).

For the compound `COC(=O)c1ccc2c(c1)NC(=O)CS2`, the inhibition is -9.2% (inactive).

`Cc1ccc2c(c1)nnn2C1CCN(S(=O)(=O)c2ccc(C(=O)O)cc2)CC1`: the inhibition is 3.6% (inactive).

On to `CCCC(=O)Nc1cc(Cl)ccc1C`, for which the inhibition was -0.2% (inactive).

In the case of `CC(C)/C=C1\CCCCC1N(C)C(=O)NC(C)C` (stereo not drawn), the inhibition was 2.9% (inactive).

With `Cc1sc2nc(C(C)Nc3ccccc3N3CCOCC3)[nH]c(=O)c2c1C` (stereo not drawn), the inhibition is 26.7% (inactive).

For the compound `CC(C)C[C@H](NC(=O)c1nc[nH]c1C(=O)NC(c1ccccc1)c1ccccc1)C(=O)OCc1ccccc1`, the inhibition was 15% (inactive).

For `CC(=O)N(C1=C(N)C(=O)c2ccccc2C1=O)C(C)C`, the inhibition is 54.5% (active).

Regarding `CCCc1cc(=O)[nH]c(SCC(=O)N(C)Cc2ccccc2)n1`, the inhibition is 10.9% (inactive).

As for `C=CCn1c(O)c(CN2CCCCC2)c(C)c(C#N)c1=O`, the inhibition is 70.2% (active).

Take `CNC(=S)Nc1ccc2nc(C)c(C)nc2c1`: the inhibition is 38% (inactive).

As to `COc1ccc(NC(=O)c2ccco2)cc1S(=O)(=O)N1CCOCC1`, the inhibition was -7.3% (inactive).

`COCCOC(=O)C1=C(C)N=C2SCCC(=O)N2C1c1cccc(Br)c1` (stereo not drawn): the inhibition is 1.8% (inactive).

Consider `COCCCn1c(=N)c(C(=O)NCC2CCCO2)cc2c(=O)n3cccc(C)c3nc21` (stereo not drawn), for which the inhibition was 53.6% (active).

In the case of `COc1ccc(S(=O)(=O)NC(CC(=O)NCC2CCCO2)c2ccco2)cc1` (stereo not drawn), the inhibition was 8% (inactive).

Take `COc1cc(CNn2cn[nH]c2=S)cc(Br)c1OCc1ccccc1F`: the inhibition was 0.2% (inactive).

As to `Nn1cnnc1SCC(=O)Nc1ccc2c(c1)OCCO2`, the inhibition is 9.6% (inactive).

Regarding `COC(=O)COc1c(Cl)cc(Cl)c2ccc(C)nc12`, the inhibition is 10.1% (inactive).

For the compound `COC(=O)c1nn(-c2ccc(C)cc2)ccc1=O`, the inhibition is -2.7% (inactive).

As to `Cc1cccc(NC2=C/C(=N/S(=O)(=O)c3cccs3)c3ccccc3C2=O)c1`, the inhibition was 56.8% (active).

As to `Cc1c(C(=O)NCC2CCCO2)oc2ccc3c(c12)C(=O)CC(C)(C)O3` (stereo not drawn), the inhibition is 7.4% (inactive).

For `Cc1ccc2nsnc2c1NS(=O)(=O)c1c(C)ccc2nsnc12`, the inhibition is 30.6% (inactive).

Take `COc1cc(O)c(NC(C)=O)c2nonc12`: the inhibition is 62.4% (active).

As to `CCCCCCNS(=O)(=O)c1ccc(OC)c(OC)c1`, the inhibition is 5.6% (inactive).

With `O=C(NCCc1ccc(Cl)cc1)c1cnc2n(c1=O)CCS2`, the inhibition is 4.8% (inactive).

As for `CC(C)C(O)(C#CCN1CCCCC1)C(C)C`, the inhibition was 2.1% (inactive).

In the case of `CC(=O)Nc1cc(C(C)C)c(O)c(C(C)C)c1`, the inhibition is 6.7% (inactive).

Take `CCCC(CCC(=O)Nc1cc([N+](=O)[O-])ccc1O)C(=O)O` (stereo not drawn): the inhibition is 11% (inactive).

Regarding `Cc1ccc(-n2[nH]c3c4c(ccc3c2=O)C(=O)c2ccccc2C4=O)cc1`, the inhibition was 13.1% (inactive).

For the compound `Cc1ccc(/C=N/Nc2nc(N3CCOCC3)nc(N3CCOCC3)n2)o1`, the inhibition was -10.9% (inactive).

As to `O=C1CC(N2CCN(c3ccc(F)cc3)CC2)C(=O)N1c1ccc2c(c1)OCO2` (stereo not drawn), the inhibition was 24.1% (inactive).

Turning to `CC(C)(CO)Nc1ccc([N+](=O)[O-])cc1[N+](=O)[O-]`, the inhibition was 0.9% (inactive).

Consider `O=C(COC(=O)c1sc2cc(F)ccc2c1Cl)Nc1ncc(Cl)cc1Cl`, for which the inhibition was 13.4% (inactive).

`Cc1cc(C)cc(N2C(=O)CN(Cc3sccc3C)C2=S)c1`: the inhibition is 0.5% (inactive).

Turning to `Cc1nc(Nc2ccc(Cl)cc2)c2nnn(Cc3ccccc3)c2n1`, the inhibition is 3.1% (inactive).

For `COc1ccc(OCC(O)COc2ccc(OC)cc2)cc1`, the inhibition is -1.9% (inactive).

With `O=C(Nc1cccn2ncnc12)C(F)(F)F`, the inhibition is -1.2% (inactive).

In the case of `O=C(O)CCc1c(C(=O)O)[nH]c2ccccc12`, the inhibition is -4.7% (inactive).

Consider `O=C1CCCC2=C1C(c1ccc(O)c(O)c1)c1c(ccc3ncccc13)N2` (stereo not drawn), for which the inhibition is 52.9% (active).

On to `CC(=O)c1cccc(NC(=O)c2ccco2)c1`, for which the inhibition is 2.7% (inactive).

As to `CCOCCCNC(=S)Nc1ccc2nc(N3CCCC3)cc(C)c2c1`, the inhibition is 50.2% (active).

Regarding `CCN(CC)c1ccc(/C=N/N2CCN(Cc3cccc4ccccc34)CC2)c(O)c1`, the inhibition was 30.7% (inactive).

Turning to `O=C(Nc1cccc2ccccc12)N1CCN(c2ccccc2)CC1`, the inhibition was 15.4% (inactive).

On to `CN(C)C(=O)c1cn(-c2ccccc2)nc1-c1cccs1`, for which the inhibition was -7.1% (inactive).

In the case of `CCN1C(c2ccccc2)=C(c2ccccc2)S/C1=C/C=C1\SC(=S)N(C)C1=O`, the inhibition is 54.4% (active).

Take `CC1(C)CC(=O)C2=C(C1)Nc1ccccc1NC2c1cccnc1` (stereo not drawn): the inhibition was -11.6% (inactive).

Turning to `O=C(NC(c1ccccc1)c1cc(Cl)c2cccnc2c1O)c1cccnc1` (stereo not drawn), the inhibition was 23.4% (inactive).

For the compound `O=c1c2ccccc2nc(-c2cccs2)n1-c1cccc2ccccc12`, the inhibition was -3.7% (inactive).

As to `O=C(O)c1ccc(COc2ccc3ccccc3c2/C=C2/NC(=O)N(Cc3ccc(F)cc3)C2=O)cc1`, the inhibition is 52.7% (active).

`CCCC(=O)NC1=C(C#N)C2(CCCCC2)Cc2ccccc21`: the inhibition was -7.8% (inactive).

For the compound `COc1ccc(-n2c(C)cc(C(=O)COc3ccc(C)nc3[N+](=O)[O-])c2C)cc1`, the inhibition is 41% (inactive).

Take `C=CCn1c(NS(=O)(=O)c2ccccc2)c(S(=O)(=O)c2ccc(C)cc2)c2nc3ccccc3nc21`: the inhibition was 52.4% (active).

Take `CCc1ccc(O)c(N=Cc2ccccc2O)c1`: the inhibition is 23.3% (inactive).

Consider `O=C1C=CC2C(c3ccc4c(c3)OCO4)CC1N2Cc1ccccc1` (stereo not drawn), for which the inhibition is 63.6% (active).

As to `CC(=O)Nc1ccccc1OCC(=O)c1cc(C)n(Cc2cccs2)c1C`, the inhibition was 17.5% (inactive).

For `CCn1c(CSc2nc3ccccc3s2)nnc1SCC(N)=O`, the inhibition is 1.7% (inactive).
